Data from the antibiotic and cytotoxicity screens of Wong et al. (2023).
About 3,300 (8.5%) of roughly 39,000 compounds were called active. This is one part of a sample in which actives are shown more often than they occur.

Tested on: HepG2
Assay: cytotoxicity call (relative viability < 0.9)
Details: 10 µM

**Q.** Which cytotoxicity call does the source give for C[C@@H]1CN([C@H](C)CO)C(=O)c2cc(-c3ccncc3)cnc2O[C@@H]1CN(C)S(=O)(=O)c1ccc(F)cc1 here?
**A.** The cytotoxicity call was “inactive”.

**Q.** With C[C@@H]1CCCCO[C@@H](CN(C)S(=O)(=O)c2ccc(Cl)cc2)[C@@H](C)CN([C@@H](C)CO)C(=O)c2cc(NS(=O)(=O)c3ccccc3)ccc2O1 as the molecule, how does the cytotoxicity call read?
**A.** Its cytotoxicity call is “inactive”.

**Q.** Which cytotoxicity call does the source give for C=CCOC(=O)[C@H]1[C@@H]2C(=O)O[C@@H](c3ccccc3)[C@@H](c3ccccc3)N2[C@@H](c2ccc(OCCOC(=O)[C@@H]3C[C@@H]4C(=O)N[C@@H](CC(C)C)C(=O)N4[C@@H]3c3cccc(OCCO)c3)cc2)[C@]12C(=O)Nc1ccccc12 here?
**A.** The cytotoxicity call was “inactive”.

**Q.** With C[C@@H]1CN([C@@H](C)CO)C(=O)c2cc(NC(=O)C3CC3)ccc2O[C@H]1CN(C)S(=O)(=O)c1ccc(Cl)cc1 as the molecule, how does the cytotoxicity call read?
**A.** The cytotoxicity call was “inactive”.

**Q.** For COc1cc(C(=O)NS(=O)(=O)c2ccccc2C)ccc1Cc1cn(C)c2ccc(NC(=O)OC3CCCC3)cc12, which cytotoxicity call is on record?
**A.** The cytotoxicity call was “inactive”.

**Q.** C[C@H]1CN([C@@H](C)CO)C(=O)c2cccc(NC(=O)Nc3ccc(C(F)(F)F)cc3)c2O[C@@H]1CN(C)C(=O)NC1CCCCC1 was tested. Which cytotoxicity call did it give?
**A.** The cytotoxicity call was “active”.

**Q.** CC(C)c1nc(CN(C)C(=O)N[C@@H](CCN2CCOCC2)C(=O)N[C@H](CC[C@H](Cc2ccccc2)NC(=O)OCc2cncs2)Cc2ccccc2)cs1 was tested. Which cytotoxicity call did it give?
**A.** The cytotoxicity call was “inactive”.

**Q.** C[C@@H]1CN([C@H](C)CO)C(=O)c2cc(NC(=O)CCCCCC(=O)Nc3ccccc3N)ccc2O[C@@H]1CN(C)Cc1ccc(Cl)c(Cl)c1 was tested. Which cytotoxicity call did it give?
**A.** The cytotoxicity call was “inactive”.

**Q.** With C[C@@H]1CCCCO[C@H](CN(C)C(=O)C2CCCCC2)[C@@H](C)CN([C@H](C)CO)C(=O)c2cc(NC(=O)NC3CCCCC3)ccc2O1 as the molecule, how does the cytotoxicity call read?
**A.** Its cytotoxicity call is “inactive”.

**Q.** For CNC(=O)c1ccc(CO)cc1, which cytotoxicity call is on record?
**A.** Its cytotoxicity call is “inactive”.

**Q.** How did the cytotoxicity call turn out when C[C@@H]1CN([C@@H](C)CO)C(=O)c2cccc(NS(=O)(=O)c3ccccc3)c2O[C@H]1CN(C)S(=O)(=O)c1cccs1 was run?
**A.** The cytotoxicity call was “inactive”.

**Q.** With C[C@H](CO)N1C[C@H](C)[C@H](CN(C)Cc2ccc(-c3ccccc3)cc2)Oc2ccc(NS(=O)(=O)c3ccc(Cl)cc3)cc2C1=O as the molecule, how does the cytotoxicity call read?
**A.** Its cytotoxicity call is “active”.

**Q.** How did the cytotoxicity call turn out when C[C@H]1CN([C@@H](C)CO)C(=O)c2cccc(NC(=O)Nc3ccccc3)c2O[C@H]1CN(C)Cc1ccc(C(=O)Nc2ccccc2N)cc1 was run?
**A.** Its cytotoxicity call is “active”.

**Q.** With Cc1cccc(-n2cc(CN)cn2)c1 as the molecule, how does the cytotoxicity call read?
**A.** Its cytotoxicity call is “inactive”.

**Q.** Which cytotoxicity call does the source give for O=C(Nc1cccc(C(F)(F)F)c1)c1ccc2ccccc2c1 here?
**A.** The cytotoxicity call was “active”.

**Q.** With CS(=O)(=O)Nc1ccc([N+](=O)[O-])cc1Oc1ccccc1 as the molecule, how does the cytotoxicity call read?
**A.** Its cytotoxicity call is “inactive”.

**Q.** With COc1ccc(S(=O)(=O)Nc2ccc3c(c2)C(=O)N([C@@H](C)CO)C[C@H](C)[C@@H](CN(C)C(=O)Nc2ccc(F)cc2)OCCCC[C@@H](C)O3)cc1 as the molecule, how does the cytotoxicity call read?
**A.** Its cytotoxicity call is “active”.

**Q.** For CS(=O)(=O)c1ccc(C(O)C(CO)NC(=O)C(Cl)Cl)cc1 (stereo unspecified), which cytotoxicity call is on record?
**A.** The cytotoxicity call was “inactive”.

**Q.** O/N=C/c1c(Cl)cccc1Cl was tested. Which cytotoxicity call did it give?
**A.** Its cytotoxicity call is “inactive”.

**Q.** CC(C)CC#Cc1ccc2c(c1)O[C@@H](CN(C)S(=O)(=O)c1ccc(F)cc1)[C@@H](C)CN([C@H](C)CO)S2(=O)=O was tested. Which cytotoxicity call did it give?
**A.** Its cytotoxicity call is “inactive”.

**Q.** For COc1ccc(S(=O)(=O)N(C)C[C@H]2OCCCC[C@H](C)Oc3ccc(NC(=O)Nc4c(C)noc4C)cc3C(=O)N([C@@H](C)CO)C[C@@H]2C)cc1, which cytotoxicity call is on record?
**A.** The cytotoxicity call was “active”.

**Q.** With C[C@H](CO)N1C[C@H](C)[C@H](CN(C)Cc2ccc3c(c2)OCCN3C)OCc2ccccc2-c2c(n(C)c3ccccc23)C1=O as the molecule, how does the cytotoxicity call read?
**A.** Its cytotoxicity call is “inactive”.

**Q.** With CC(CCC(=O)O)C1CCC2C3CCC4CC(O)CCC4(C)C3CCC12C (stereo unspecified) as the molecule, how does the cytotoxicity call read?
**A.** The cytotoxicity call was “inactive”.

**Q.** C[C@H](CO)N1C[C@H](C)[C@H](CN(C)C(=O)Nc2ccc(F)cc2)Oc2c(NC(=O)Nc3ccc(C(F)(F)F)cc3)cccc2C1=O was tested. Which cytotoxicity call did it give?
**A.** The cytotoxicity call was “active”.

**Q.** How did the cytotoxicity call turn out when Cc1noc(C)c1S(=O)(=O)Nc1ccc2c(c1)CC(=O)N([C@@H](C)CO)C[C@@H](C)[C@H](CN(C)Cc1ccc3c(c1)OCO3)O2 was run?
**A.** Its cytotoxicity call is “inactive”.

**Q.** With CCCN(C)C[C@H]1OCCCC[C@@H](C)Oc2ccc(NC(=O)Nc3c(C)noc3C)cc2C(=O)N([C@H](C)CO)C[C@@H]1C as the molecule, how does the cytotoxicity call read?
**A.** Its cytotoxicity call is “inactive”.

**Q.** Which cytotoxicity call does the source give for CO[C@H]1CN(C)C(=O)c2ccc(NS(=O)(=O)CC(F)(F)F)cc2OC[C@H](C)N(C(=O)c2ccc3c(c2)OCO3)C[C@H]1C here?
**A.** Its cytotoxicity call is “inactive”.

**Q.** Which cytotoxicity call does the source give for COCC#Cc1cnc2c(c1)C(=O)N([C@@H](C)CO)C[C@@H](C)[C@H](CN(C)C(=O)CCN1CCCCC1)O2 here?
**A.** The cytotoxicity call was “inactive”.

**Q.** COc1ccc(NC(=O)N(C)C[C@@H]2OCCCC[C@H](C)Oc3ccc(NC(=O)c4ccccc4)cc3C(=O)N([C@H](C)CO)C[C@H]2C)cc1 was tested. Which cytotoxicity call did it give?
**A.** Its cytotoxicity call is “inactive”.

**Q.** With C[C@@H]1CCCCO[C@H](CN(C)C(=O)Nc2cccc3ccccc23)[C@@H](C)CN([C@H](C)CO)C(=O)c2cc(NC(=O)CCC(F)(F)F)ccc2O1 as the molecule, how does the cytotoxicity call read?
**A.** Its cytotoxicity call is “inactive”.

**Q.** CC(C)NCC(O)COc1cccc2ccccc12.Cl (stereo unspecified) was tested. Which cytotoxicity call did it give?
**A.** Its cytotoxicity call is “active”.

**Q.** C[C@@H]1CN([C@H](C)CO)C(=O)Cc2cc(NC(=O)Nc3ccc4c(c3)OCO4)ccc2O[C@H]1CN(C)Cc1ccc(Oc2ccccc2)cc1 was tested. Which cytotoxicity call did it give?
**A.** Its cytotoxicity call is “inactive”.

**Q.** Which cytotoxicity call does the source give for C[C@@H]1CN([C@@H](C)CO)C(=O)Cc2cc(NC(=O)Cc3cn(C)c4ccccc34)ccc2O[C@H]1CN(C)Cc1ccc(-c2ccccc2)cc1 here?
**A.** Its cytotoxicity call is “inactive”.

**Q.** Which cytotoxicity call does the source give for COc1ccccc1C#Cc1cnc2c(c1)C(=O)N([C@@H](C)CO)C[C@H](C)[C@@H](CN(C)C(=O)CN(C)C)O2 here?
**A.** Its cytotoxicity call is “inactive”.

**Q.** C[C@@H]1CN([C@@H](C)CO)C(=O)c2cc(NC(=O)CCCCCC(=O)Nc3ccccc3N)ccc2O[C@H]1CN(C)C(=O)Nc1cccc2ccccc12 was tested. Which cytotoxicity call did it give?
**A.** Its cytotoxicity call is “inactive”.

**Q.** For C[C@H](CO)N1C[C@H](C)[C@@H](CN(C)C(=O)NC2CCCCC2)OCCCC[C@H](C)Oc2ccc(NC(=O)Nc3ccc(C(F)(F)F)cc3)cc2C1=O, which cytotoxicity call is on record?
**A.** Its cytotoxicity call is “inactive”.

**Q.** With Cc1ccc(S(=O)(=O)N(C)C[C@@H]2Oc3ccc(NC(=O)C4CC4)cc3C(=O)N([C@@H](C)CO)C[C@H]2C)cc1 as the molecule, how does the cytotoxicity call read?
**A.** The cytotoxicity call was “active”.

**Q.** Which cytotoxicity call does the source give for Cc1noc(C)c1NC(=O)N(C)C[C@H]1Oc2ccc(NC(=O)Nc3ccc(C(F)(F)F)cc3)cc2C(=O)N([C@@H](C)CO)C[C@H]1C here?
**A.** Its cytotoxicity call is “inactive”.

**Q.** With C[C@@H]1CN([C@H](C)CO)C(=O)Cc2cc(NC(=O)Cn3cnnn3)ccc2O[C@H]1CN(C)Cc1ccccc1 as the molecule, how does the cytotoxicity call read?
**A.** Its cytotoxicity call is “inactive”.

**Q.** With COc1ccc(S(=O)(=O)N(C)C[C@H]2OCCCC[C@H](C)Oc3ccc(NC(=O)Nc4ccccc4)cc3C(=O)N([C@H](C)CO)C[C@@H]2C)cc1 as the molecule, how does the cytotoxicity call read?
**A.** Its cytotoxicity call is “inactive”.

**Q.** Which cytotoxicity call does the source give for CC(C)NC(=O)N(C)C[C@H]1OCc2cn(nn2)CCCC(=O)N([C@@H](C)CO)C[C@@H]1C here?
**A.** The cytotoxicity call was “inactive”.
